Source: PubChem BioAssay (EPA / NIEHS)
Active and inactive are the calls of the source. The calls were made as follows: active = hit-call score of the fitted dose curve at least 0.9, where 1 is the maximum; inactive = score below 0.9.

The compounds below were run on Vascular cell adhesion molecule 1 (VCAM1), VCAM1 (gene 7412) (assay: BSK_LPS_VCAM1: BioMAP Diversity Plus: LPS Assay for Vascular cell adhesion molecule 1 (VCAM1) Biomarker Activity (AID 2283086)). Details: primary human HUVEC with PBMC; actives raise or lower the signal.
Procedure: BSK_LPS is a cell-based, multiplexed-readout assay that uses umbilical vein endothelium and peripheral blood mononuclear cells, a human vascular primary cell co-culture, with measurements taken at 24 hours after chemical dosing in a 96-well plate.BSK_LPS_VCAM1 is an assay component measured in the BSK_LPS assay. It measures VCAM-1 antibody related to regulation of gene expression using ELISA technology.Data from the assay component BSK_LPS_VCAM1 was analyzed into 1 assay endpoint. This assay endpoint, BSK_LPS_VCAM1, was analyzed with bidirectional fitting relative to DMSO as the negative control and baseline of activity. Using a type of binding reporter, gain or loss-of-signal activity can be used to understand changes in the signaling as they relate to the gene VCAM1. Furthermore, this assay endpoint can be referred to as a primary readout, because this assay has produced multiple assay endpoints where this one serves a signaling function. To generalize the intended target to other relatable targets, this assay endpoint is annotated to the cell adhesion molecules intended target family, where the subfamily is Immunoglobulin CAM.
The levels of cell surface (or secreted, indicated by the prefix "s") biomarker endpoints were measured by ELISA. Overt cytotoxicity to cells in confluent adherent cultures (all systems other than the BT system) was assessed by measuring total protein levels using sulforhodamine B (SRB) staining in parallel cultures at the time of biomarker measurements, indicated as SRB endpoints. For proliferation assays for adherent cell types, individual cell types are cultured at sub-confluence and relative cell numbers quantified by SRB staining at time points optimized for each system (48 h: 3C and CASM3C systems; 72 h: BT and HDF3CGF systems; 96 h: SAg system). SRB was performed by staining cells with 0.1% SRB after fixation with 10% TCA and reading wells at 560 nm.Viability and proliferation of PBMC (T cells) was quantified by Alamar Blue reduction for the SAg and BT systems. For PBMC viability (referred to as PBMC Cytotoxicity within the assay endpoint names), cells were plated (75,000/well in a 96-well plate) and then chemical samples added for 1 h before addition of activators, SEB and TSST-1 (20 ng/mL final concentration each). Cells were incubated for 90 h. Then, Alamar Blue (20 uL/well) (Invitrogen, Cat DAL1100) was added for 6 h, and the plates were read with a fluorescence microplate reader at 546/580 nm (excitation/emission). For PBMC proliferation, cells were plated and activated as above but incubated for only 16 h prior to addition of Alamar Blue. Plates were read after 6 h.

| SMILES | outcome | AC50 |
| --- | --- | --- |
| O=C1CCCCCN1 | inactive | – |
| COC(=O)c1ccccc1O | inactive | – |
| CCCCCCCCCCCCc1ccccc1 | inactive | – |
| CCOC(=O)COc1ccc2c(c1)CC(NCC(O)c1cccc(Cl)c1)CC2 (stereo not given) | – | 31.3 µM (active) |
| COc1cccc(-c2ccc(/C=C\CN3CCCCCC3)cc2Cl)c1 | – | 26 µM (active) |
| Clc1nc(Cl)c(Cl)c(Cl)c1Cl | – | 32.3 µM (active) |
| O=C1CCC(N2C(=O)c3ccccc3C2=O)C(=O)N1 (stereo not given) | inactive | – |
| Nc1ccc(Nc2ccccc2)cc1 | – | 7.32 µM (active) |
| Oc1ccc2c(c1)-c1ccccc1C2 | inactive | – |
| NC(=O)NO | inactive | – |
| CCCCCCc1ccc(O)cc1O | – | 32 µM (active) |
| On1ccccc1=S | – | 19.8 µM (active) |
| CC(C)=CCCC(C)=CC=O | – | 33.7 µM (active) |
| Cc1c(-c2cccnc2)c2ccccc2n1CCCCC(=O)O | inactive | – |
| COc1ccc(-n2nc(C(F)F)cc2-c2ccc(S(C)=O)cc2)cc1 (stereo not given) | inactive | – |
| CN(C)c1ccc(N=NS(=O)(=O)O)cc1 | – | 10.4 µM (active) |
| O=C(O)CCN(C1(C(=O)NO)CCCC1)S(=O)(=O)c1ccc(Oc2ccc(F)cc2)cc1 | inactive | – |
| Cc1[nH]cnc1C[C@H]1CCc2c(C)c3ccccc3n2C1=O | – | 32.9 µM (active) |
| CN(C)c1ccc(Cc2ccc(N(C)C)cc2)cc1 | inactive | – |
| CCCCC(CC)COC(=O)CCCCCCCCC(=O)OCC(CC)CCCC (stereo not given) | inactive | – |

| SMILES | outcome | AC50 |
| --- | --- | --- |
| CC(C)CCCCCCOC(=O)c1ccc(C(=O)OCCCCCCC(C)C)c(C(=O)OCCCCCCC(C)C)c1 | inactive | – |
| CCC(C)(C)C(=O)O[C@H]1C[C@@H](C)C=C2C=C[C@H](C)[C@H](CC[C@@H]3C[C@@H](O)CC(=O)O3)[C@H]21 | – | 25.4 µM (active) |
| COC(=O)CC(=O)OC | inactive | – |
| COCCOCCOCCOC | inactive | – |
| CC[C@H]1CC[C@H](NCc2cc3c(cc2OC)[C@H]2C[C@H]2C(=O)N3C)[C@H](c2ccccc2)N1 | inactive | – |
| O=C(NS(=O)(=O)/C=C/c1ccccc1)c1ccc(F)cc1Cl | inactive | – |
| Nc1cccc(N)c1 | inactive | – |
| CNCc1ccc(NC(=O)c2c[nH]c3c2C(=O)CCC3)cc1 | inactive | – |
| CC1=CC(=O)CC(C)(C)C1 | inactive | – |
| Cc1ccc(S(=O)(=O)O)cc1C | inactive | – |
| CCCCCCCCO | inactive | – |
| O=P(OC(CCl)CCl)(OC(CCl)CCl)OC(CCl)CCl | inactive | – |
| C=CCCCCCCCCC(=O)O | inactive | – |
| CCn1nc(Cc2ccccc2)cc1C1CCN(C[C@H]2C[C@H](N(C)[C@@H](C(=O)O)C(C)C)C[C@@H]2c2cccc(F)c2)CC1 | inactive | – |
| O=C1OC(=O)C2C3C=CC(C3)C12 (stereo not given) | inactive | – |
| COC(=O)c1c(Cl)c(Cl)c(C(=O)OC)c(Cl)c1Cl | inactive | – |
| O=C(O)c1cc(N=Nc2ccc(S(=O)(=O)Nc3ccccn3)cc2)ccc1O | inactive | – |
| CC1(C)C(=O)N(Br)C(=O)N1Br | inactive | – |
| CC(C)=CCCC(C)CCO (stereo not given) | inactive | – |
| CC(C)CC(C)(O)C#CC(C)(O)CC(C)C (stereo not given) | inactive | – |
